Screening results as filed in PubChem BioAssay.
Shown are actives, neighbours in structure and some others; about 15% of the full set was active somewhere.
12-LOX inh – Primary qHTS assay for inhibitors of human arachidonate 12S-lipoxygenase (ALOX12): Round 2; purified 12hLO, xylenol orange hydroperoxide absorbance; AID 1671190, 2021; actives 1.1% (n = 580,000); Potency, µM (highest dose often 108 µM), for the others: at the highest dose activity change, negative = inhibition, usual class: inhibitors
Target sequence (P18054 whole entry, looked up): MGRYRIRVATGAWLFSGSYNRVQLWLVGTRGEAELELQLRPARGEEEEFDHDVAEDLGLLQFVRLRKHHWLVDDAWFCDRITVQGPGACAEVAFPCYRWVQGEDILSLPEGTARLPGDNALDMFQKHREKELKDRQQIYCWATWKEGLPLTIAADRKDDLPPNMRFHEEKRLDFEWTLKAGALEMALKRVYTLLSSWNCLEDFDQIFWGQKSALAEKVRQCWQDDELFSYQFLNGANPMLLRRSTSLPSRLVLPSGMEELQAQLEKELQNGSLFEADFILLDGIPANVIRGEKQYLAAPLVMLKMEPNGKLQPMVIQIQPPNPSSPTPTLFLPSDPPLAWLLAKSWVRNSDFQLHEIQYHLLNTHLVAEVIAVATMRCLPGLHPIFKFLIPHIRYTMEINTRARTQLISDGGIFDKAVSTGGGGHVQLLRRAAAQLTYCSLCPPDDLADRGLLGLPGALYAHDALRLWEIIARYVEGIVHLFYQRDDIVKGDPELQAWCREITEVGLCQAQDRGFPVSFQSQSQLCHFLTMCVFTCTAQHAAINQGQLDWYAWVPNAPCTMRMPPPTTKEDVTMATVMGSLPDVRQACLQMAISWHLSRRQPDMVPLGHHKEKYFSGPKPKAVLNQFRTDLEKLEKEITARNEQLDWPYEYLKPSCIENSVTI
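Purified human 12hLO at 150 nM in 25 mM Hepes, 0.01% Triton X-100, pH 7.0, preincubated 15 min at room temperature with compound. Reaction started with 40 uM arachidonic acid, 30 min at room temperature. Hydroperoxide measured by Fe-xylenol orange, 573/405 nm absorbance ratio.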
VP16 counter – VP16 counterscreen qHTS for inhibitors of ROR gamma transcriptional activity; actives 3.5% (n = 310,000); Drosophila S2 Gal4-VP16 UAS-luciferase, luminescence, 20 h; AID 2546, 2010; Potency, µM (series often up to 53.6 µM), for inactives: at the top dose activity, negative = inhibition, usual class: inhibitors;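 further: Gal4-VP16 expression switched on by copper sulfate through the metallothionein promoter; nearly all actives have a fitted effect of over 50% in size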
TDP1 cell noCPT – qHTS for Inhibitors of human tyrosyl-DNA phosphodiesterase 1 (TDP1): qHTS in cells in absence of CPT; DT40 Tdp1-/- hTDP1 cells, no CPT, ATP luminescence, 48 h; Potency, µM (titrated, usually from 46.2 µM), for the others: at the highest dose activity change, negative = growth inhibition, most hits filed as inhibitors; actives 15% (n = 420,000); further: nearly all actives have a fitted effect of over 55% in size
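Seeded 400 DT40-hTDP1 cells/well (vehicle DMSO, no 20 nM CPT); pinned compounds; ≥48 hr at 37 °C; CellTiter-Glo luminescence as viability measure.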
TDP1 cell CPT – qHTS for Inhibitors of human tyrosyl-DNA phosphodiesterase 1 (TDP1): qHTS in cells in presence of CPT. Potency, µM (top dose mostly 46.2 µM), inactives show at the highest dose activity change, negative = growth inhibition, hits mostly inhibitors. actives 12% (n = 420,000). chicken DT40 Tdp1-/-;hTDP1 cells + 20 nM CPT, ATP luminescence, 48 h; further: nearly all actives have a fitted effect of over 55% in size
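Chicken DT40 Tdp1-/- cells stably complemented with human TDP1 were seeded at 400 cells/well in medium containing 20 nM camptothecin, exposed to pin-transferred compounds, and grown at 37 °C for at least 48 hr. Viability was read as ATP luminescence.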
RORgamma inh – qHTS for inhibitors of ROR gamma transcriptional activity; Nuclear receptor ROR-gamma (Mus musculus), P51450; Drosophila S2 Gal4-RORgamma UAS-luciferase reporter, 20 h; Potency, µM (top dose mostly 53.6 µM), inactives show top-dose activity change, negative = inhibition, usual class: inhibitors; actives 5.4% (n = 310,000); AID 2551, 2010; further: nearly all actives have a fitted effect of over 60% in size
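In this cell-based reporter format, copper sulfate (700 uM final) drives Gal4–ROR gamma fusion expression from a metallothionein promoter in Drosophila Schneider cells; compounds preincubated 1 hr, reporter read after 20 hr at ambient temperature.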
* marks the source's active call; other numbers are inactive results; ? = inconclusive; . = not tested or not shown; [ ] = dose if it differs, or a comment. The call rests on the fitted dose curve; in most records, active means well fitted curve in the direction sought with a large enough effect; inconclusive means small, poorly fitted or top-dose-only effect, or another doubt; inactive means no such curve, though single readings can be large; an effect the other way counts as inactive or inconclusive. On the % scale 0 is the no-effect control and ±100 the full control effect; potency means the concentration at half of the fitted maximal effect.

SMILES	12-LOX inh	VP16 counter	TDP1 cell noCPT	TDP1 cell CPT	RORgamma inh
COc1ccc(-c2cc3nc(NCc4ccc(C)cc4C)n(C)c(=O)c3s2)cc1OC	16%	.	?	?	.
CC(=O)NC[C@@H]1C=C(C)[C@H](Cc2nc3ccc(F)cc3[nH]2)C[C@H]1C(C)C	65%[176 µM]	.	.	.	.
Cn1c(NCc2ccccc2F)nc2cc(-c3cccc(Cl)c3)sc2c1=O	-18%	.	21µM*	15µM*	.
Cc1ccc(C(=O)C2CC(=O)Nc3c2c(C)nn3-c2ccc(Br)cc2)s1 (stereo not drawn)	-11%	.	.	.	.
O=C(CCc1ccc(O)cc1)N1CC[C@H](N2CCOCC2)[C@H](CCCO)C1	27%	.	.	.	.
Oc1ccc(C[C@H]2CNC(=S)N2C[C@H]2CCCN2C[C@H](Cc2ccccc2)N2C[C@H](Cc3ccc(O)cc3)N(CC3CCCCCC3)C2=S)cc1	?	.	16µM*	15µM*	.
Cn1c(NCC2CCCCC2)nc2cc(-c3ccsc3)sc2c1=O	-26%	.	?	26µM*	.
Oc1ccc(C[C@H]2CN([C@@H](Cc3cccc(O)c3)CN3CCC[C@@H]3CN3C(=S)NC[C@@H]3Cc3ccccc3)C(=S)N2CC2CCCCC2)cc1	?	.	2.9µM*	3.7µM*	.
Oc1ccc(C[C@H]2CNC(=S)N2CC2CCCN2C[C@H](Cc2ccc(O)cc2)N2C[C@H](Cc3ccc(O)cc3)N(CC3CCCCC3)C2=S)cc1 (stereo partly drawn)	?	.	5.8µM*	7.3µM*	.
Cn1c(Nc2ccc(Cl)cc2F)nc2cc(-c3ccccc3)sc2c1=O	-8%	.	?	?	.
COc1ccc(N2CC(C(=O)N(C)Cc3cnn(C)c3)CC2=O)cc1 (stereo not drawn)	4%	.	.	.	.
Oc1ccc(C[C@H]2CN([C@@H](Cc3ccc(O)cc3)CN3CCC[C@@H]3CN3C(=S)NC[C@@H]3Cc3ccccc3)C(=S)N2CC2CCCCCC2)cc1	?	.	23µM*	16µM*	.
COc1cccc(-c2cc3nc(NCc4cccnc4)n(C)c(=O)c3s2)c1	6%	.	?	?	.
Cc1ccc(CNc2nc3cc(-c4ccccc4)sc3c(=O)n2C)c(C)c1	0%	.	-25%	16µM*	.
Cc1cc(C(=O)NC2CCCCC2C)cs1 (stereo not drawn)	9%	.	.	.	.
Cc1ccc2nc(NC(=O)c3nn(C(C)C)c(=O)c4ccccc34)sc2c1	4%	.	.	.	.
CN(C(=O)c1cc2ccccc2oc1=O)C(c1ccccc1)c1ccccc1	-18%	.	.	.	.
COc1cccc(-c2cc3nc(NCc4ccccc4F)n(C)c(=O)c3s2)c1	?	.	16µM*	23µM*	.
Cn1c(NCc2ccccc2F)nc2cc(-c3ccccc3)sc2c1=O	-2%	.	21µM*	18µM*	.
COc1ccccc1CNC(=O)c1nnn2cc(C)[nH]c(=O)c12	-9%	.	.	.	.
COc1ccccc1CNc1nc2cc(-c3ccsc3)sc2c(=O)n1C	-21%	.	?	?	.
Cn1c(NCc2ccccc2F)nc2cc(-c3ccsc3)sc2c1=O	1%	.	23µM*	?	.
C=C[C@](C)(O)CCC1C(=C)CC(O)C2C(C)(C)CCCC12C (stereo partly drawn)	.	-27%	9.2µM*	?	18%
Oc1ccc(C[C@H]2CNC(=S)N2CC2CCCN2C[C@H](Cc2ccccc2)N2C[C@H](Cc3ccc(O)cc3)N(CC3CCCCCC3)C2=S)cc1 (stereo partly drawn)	11µM*	.	?	?	.
Cn1c(NCc2ccncc2)nc2cc(-c3ccsc3)sc2c1=O	10%	.	-4%	-5%	.
